From PubChem BioAssay (NCATS)
Records with an inconclusive call do not appear. Activity calls are given as the source filed them. The call rests on the fitted dose curve.

What follows are compounds tested against Peroxisome proliferator-activated receptor delta (Homo sapiens) (UniProt Q03181) (assay: qHTS assay for small molecule agonists of peroxisome proliferator-activated receptor delta signaling (AID 588534;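 further: 0% = DMSO basal wells and 100% = positive control agonist at 10 µM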)). Details: HEK293T PPARdelta-UAS-bla, beta-lactamase ratio, 18 h; series mostly up to 76.7 µM; activation: at the top concentration.
Sequence of Peroxisome proliferator-activated receptor delta (Homo sapiens) (Q03181 whole entry, looked up): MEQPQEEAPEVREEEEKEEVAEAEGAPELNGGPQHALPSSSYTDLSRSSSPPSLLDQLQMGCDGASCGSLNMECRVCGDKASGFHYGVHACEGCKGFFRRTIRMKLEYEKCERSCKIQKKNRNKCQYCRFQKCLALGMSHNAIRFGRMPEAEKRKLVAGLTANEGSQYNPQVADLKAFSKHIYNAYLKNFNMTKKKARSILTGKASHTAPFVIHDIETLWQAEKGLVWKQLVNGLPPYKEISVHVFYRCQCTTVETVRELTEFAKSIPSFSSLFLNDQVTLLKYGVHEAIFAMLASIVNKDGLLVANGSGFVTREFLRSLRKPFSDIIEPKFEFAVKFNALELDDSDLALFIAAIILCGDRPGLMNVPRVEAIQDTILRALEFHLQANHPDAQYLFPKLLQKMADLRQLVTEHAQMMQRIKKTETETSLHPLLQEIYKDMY
Description: NIH Chemical Genomics Center [NCGC] U.S. Environmental Protection Agency [EPA] National Institutes of Environmental Health Sciences [NIEHS] National Toxicology Program [NTP] NCGC Assay Overview The Peroxisome proliferator-activated receptors (PPARs) are lipid-activated transcription factors of the nuclear receptor superfamily with three distinct subtypes namely PPAR alpha, PPAR delta (also called PPAR beta) and PPAR gamma. All these subtypes heterodimerizes with Retinoid X receptor (RXR) and have different physiological functions. […] This role of PPAR delta implicates the potential use of its ligands in the treatment of metabolic disorders.
Compounds were screened in a titration series in 1536-well format. […] Concentration-response titration points for each compound were fitted to the Hill equation yielding concentrations of half-maximal stimulation (EC50) and maximal response (efficacy) values. qHTS protocol for PPAR-delta beta-lactamase assay in agonist mode [Step] [Parameter] [Value] [Description] 1. Reagent; 6 uL; 4000 cells/well 2. Incubation; 37 C for 5 hrs 3. Compounds; 23 nL; 0.59 nM to 92 uM 4. […] Incubation; 37 C for 18 hrs 6. Detection reagent; 1 uL of CCF4-dye 7. Incubation; RT for 2 hrs 8. Detection; Fluorescence; Envision plate reader
O=C(Nc1ccccc1)Nc1ccnc(Cl)c1 was tested, and the “activation” value was -12.4% (inactive). CCCCCCCCCc1ccccc1 was tested, and the “activation” value was 1.84% (inactive). OCCNCCO was tested, and the outcome was “inactive”. For CC(C)(C)C1CCC(O)CC1 (stereo not given), the “activation” value was -2.25% (inactive). For Cc1cc(Nc2ccc(O)cc2)ccc1N, the “activation” value was -2.68% (inactive). CCC/C(=N\OCC)C1=C(O)CC(O)(CC(C)S(=O)(=O)CC)CC1=O (stereo not given) was tested, and the “activation” value was -1.77% (inactive). For N[C@@H]1[C@@H](O)[C@H](O)[C@@H](CO)O[C@H]1O, the “activation” value was -0.472% (inactive). For CC(C)N(C(=O)COc1nnc(C(F)(F)F)s1)c1ccc(F)cc1, the “activation” value was 1.28% (inactive). For CN(C)c1nc(=O)n(C2CCCCC2)c(=O)n1C, the “activation” value was -2% (inactive). Cc1cc(Cl)ccc1O[C@H](C)C(=O)O was tested, and the “activation” value was -0.595% (inactive). With CCCC(Cl)CCCC(Cl)CCC(Cl)CCC(Cl)CCC(Cl)CCCC(Cl)CCC (stereo not given) the “activation” value was 10.4% (inactive). In the case of O=C(OCCOCCOC(=O)c1ccccc1)c1ccccc1, the “activation” value is reported as -2.93% (inactive). For CC1(C)CC(OC(=O)CCCCCCCCC(=O)OC2CC(C)(C)NC(C)(C)C2)CC(C)(C)N1, the “activation” value was -3.58% (inactive). In the case of Nc1cccc(C(F)(F)F)c1, the outcome is reported as “inactive”. With C=C(C)C(=O)OCCCCCCCCCCCC the “activation” value was 4.53% (inactive). O=C(O)CN(CCO)CCN(CC(=O)O)CC(=O)O was tested, and the “activation” value was 6.52% (inactive). Cc1cc(C)c(N)cc1C was tested, and the “activation” value was 5.22% (inactive). In the case of CC(=O)Nc1cccc(N)c1, the “activation” value is reported as 8.18% (inactive). In the case of CCOP(=O)(SC(C)CC)SC(C)CC (stereo not given), the “activation” value is reported as 5% (inactive). For CC1=C2[C@@H]([C@H](C)CC[C@H]2/C=C(\C)C(=O)O)[C@H](O)C1, the “activation” value was -10.4% (inactive). With CCC(C)(C)C(=O)O the “activation” value was 7.11% (inactive). COP(=O)(OC)O/C(=C\Cl)c1cc(Cl)c(Cl)cc1Cl was tested, and the “activation” value was -6.5% (inactive). With C[C@@H]1O[C@@H](O[C@@H]2[C@@H](O)[C@H](OCCc3ccc(O)c(O)c3)O[C@H](CO[C@@H]3O[C@H](CO)[C@@H](O)[C@H](O)[C@H]3O)[C@H]2OC(=O)/C=C/c2ccc(O)c(O)c2)[C@H](O)[C@H](O)[C@H]1O the “activation” value was -6.48% (inactive). In the case of COS(C)(=O)=O, the “activation” value is reported as 9.94% (inactive). For COC[C@H](C)N(C(=O)CCl)c1c(C)csc1C, the “activation” value was -6.41% (inactive). CCNc1nc(Cl)nc(NC(C)(C)C)n1 was tested, and the “activation” value was -6.09% (inactive). In the case of O=C(OCC1CCC2OC2C1)C1CCC2OC2C1 (stereo not given), the “activation” value is reported as -0.235% (inactive). For CC(C)(C)C(=O)[C@H](Oc1ccc(Cl)cc1)n1cncn1, the “activation” value was -10% (inactive). For CN(C)CCCCCCN(C)C, the “activation” value was 2.85% (inactive). With CCCCCCCC/C=C\CCCCCCCC(=O)OC[C@@H](O)[C@H]1OC[C@H](O)[C@H]1O the “activation” value was 0.755% (inactive). For CSCCC=O, the “activation” value was -1.86% (inactive). CCCCCC/C(C=O)=C\c1ccccc1 was tested, and the “activation” value was 2.64% (inactive). In the case of CCC(CC)Nc1c([N+](=O)[O-])cc(C)c(C)c1[N+](=O)[O-], the “activation” value is reported as 1.93% (inactive). With Cc1ccc(N=Nc2c(O)ccc3ccccc23)c(C)c1 the “activation” value was -3.73% (inactive). In the case of CC(C)Cc1nccs1, the “activation” value is reported as 5.24% (inactive). In the case of Cc1ccc([N+](=O)[O-])cc1N, the outcome is reported as “inactive”. With CCCCCCCN the “activation” value was 9.57% (inactive). In the case of O=P(Oc1ccccc1)(Oc1ccccc1)Oc1ccccc1, the “activation” value is reported as -4.65% (inactive). In the case of CC(C)(C)c1n[nH]c(=O)n(N)c1=O, the “activation” value is reported as -5.5% (inactive). With COCCOCCOCCO the “activation” value was 5.68% (inactive).
